The source made the active and inactive calls. Calls follow the shape of the dose curve; as a rule, active = well fitted curve in the direction sought with a large enough effect in the repeat runs; inconclusive = weak or mixed curves; inactive = flat fitted curve, though single readings scatter.

The values below come from PubChem BioAssay (Tox21).

The test in a line: qHTS assay to test for compound auto fluorescence at 535 nm (green) in HEK293 cell free culture (AID 720682). The conditions noted are these: cell-free medium, green autofluorescence 485/535 nm; series mostly up to 91.3 µM. The source says:
U.S. Tox21 Program National Center for Advancing Translational Sciences [NCATS] NIH Chemical Genomics Center [NCGC] U.S. Environmental Protection Agency [EPA] National Institutes of Environmental Health Sciences [NIEHS] National Toxicology Program [NTP] U.S. Food and Drug Administration [FDA] Tox21 Assay Overview: Compound auto fluorescence often interferes with screening of the compound library against various biological targets and signaling pathways. Some of these compounds may have fluorophoric properties. Such properties may interfere with the assay outputs resulting in false positives and/or negatives. To decrease such complications and ensure the compound activities are relevant in terms of biological response, the Tox21 10K compound library was screened for auto fluorescence. From the fluorophores used as reporter signals in our screening assays, the auto fluorescence equivalencies of compounds against three fluorophores have been evaluated: Triamterene, Fluorescein and Rose Bengal sodium for blue, green and red fluorescence, respectively. The fluorescence intensities were measured using Excitation/Emission wavelengths at 405/460nm, 485/535nm and 540/590nm for blue, green and red labels, respectively. This assay includes the green fluorescence data.
Tox21 Assay Protocol Summary: 5 uL of culture medium (DMEM containing 10% FBS) per well was dispensed into black wall/clear bottom 1536-well plates using a Multidrop Combi Dispenser (ThermoFisher Scientific, Waltham, MA). After 23 nL compound or DMSO vehicle was transferred into assay plate by a pintool work station (Kalypsys, San Diego, CA), fluorescence intensities in the assay plates were measured by an Envision (PerkinElmer, Shelton, CT) plate reader using three labels for measuring blue, green and red fluorescence at […] 460, 535 and 590nm respectively.
In the case of `CCC(C)(CC)c1cc(NC(=O)c2c(OC)cccc2OC)on1`, the result was inactive.
The same measure for `COc1ccc2c3c1O[C@H]1[C@@H](O)C=C[C@H]4[C@@H](C2)N(C)CC[C@@]341`: “inactive”; for `CC(Br)C(=O)O` (stereo not given): “inactive”.
With `CCN(CC)c1ccccc1` the entry was “inactive”; with `[N-]=[N+]=[N-]`, “inactive”.
The same measure for `O=C(O)c1ccccn1`: “inactive”; for `O=c1n(Cl)c(=O)n(Cl)c(=O)n1Cl`: “inactive”; for `C1CC2OC2CC1C1CO1` (stereo not given): “inactive”.
With `CCC12COCN1COC2`, the compound was classed as inactive.
The same measure for `Cc1[nH]c(=O)n(C(C)(C)C)c(=O)c1Cl`: “inactive”.
The same measure for `CCCCCCCCCCCC#N`: “inactive”.
With `CC(NC(C)(C)C)C(=O)c1cccc(Cl)c1` (stereo not given) the entry was “inactive”; with `C=CC(N)=O`, “inactive”.
On to `CCCCCOC(=O)c1ccccc1C(=O)OCCCCC`, for which the call was inactive.
With `COCCl` the entry was “inactive”; with `CC(C#N)CCC#N` (stereo not given), “inactive”; with `CC(C)=C[C@@H]1[C@@H](C(=O)OCc2coc(Cc3ccccc3)c2)C1(C)C`, “inactive”.
The same measure for `Nc1c(Cl)c(Cl)nc(C(=O)O)c1Cl`: “inactive”; for `CCCCN(CCCC)SN(C)C(=O)Oc1cccc2c1OC(C)(C)C2`: “inactive”; for `CCN(CC)CCO`: “inactive”.
Regarding `O=c1[nH]c(=O)[nH]c(=O)[nH]1`, the compound was called inactive.
With `CNC(=O)Oc1ccccc1OC(C)C` the entry was “inactive”; with `CN=C=S`, “inactive”; with `Cc1ccc(N)cc1Cl`, “inactive”.
The same measure for `COC(=O)c1ccccc1N`: “inactive”; for `Cc1ccccc1O`: “inactive”; for `BrCCBr`: “inactive”.
The same measure for `Nc1ccc(Br)cc1`: “inactive”; for `CC1OC(C)OC(C)O1` (stereo not given): “inactive”.
As for `c1cc2c3c(cccc3c1)CC2`, the result was inactive.
The same measure for `CN(C)[C@@H]1C(=O)C(C(N)=O)=C(O)[C@@]2(O)C(=O)C3=C(O)c4c(O)cccc4[C@@](C)(O)[C@H]3C[C@@H]12`: “inactive”.
With `Nc1ccc(Cc2ccc(N)cc2)cc1` the entry was “inactive”; with `CC(Oc1ccc(Cl)cc1Cl)C(=O)O` (stereo not given), “inactive”.
The same measure for `NCCc1ccc(O)cc1`: “inactive”.
For `C[C@]12CC[C@H]3[C@@H](CC[C@@]45O[C@@H]4C(O)=C(C#N)C[C@]35C)[C@@H]1CC[C@@H]2O`, the compound was called inactive.
With `CC(C)(C)C(O)(CCc1ccc(Cl)cc1)Cn1cncn1` (stereo not given) the entry was “inactive”.
The same measure for `O=C1CCCN1`: “inactive”.
Take `C#CC(C)(C)NC(=O)c1cc(Cl)cc(Cl)c1`: the compound was called inactive.
As to `ClCc1cccnc1`, the outcome was inactive.
With `CCOP(OCC)OCC` the entry was “inactive”.
